Measured values reported in PubChem BioAssay (NCATS).
Results filed as inconclusive are left out. Calls of active or inactive are those of the source. The call rests on the fitted dose curve; in most records, active means well fitted cell-killing curve with a large enough effect; inconclusive means small, poorly fitted or top-dose-only effect; inactive means flat fitted curve, though single readings scatter. Starred links: 1 amine or outer side, 2 acyl side, 3 side chain; linkers in the order of their positions; H or OH if unused. Positions of bridges follow the written chain, without caps; N, C: chain ends. Non-standard residues stand in square brackets, D forms with d. Residues, ends and D or L forms follow the SMILES beside them. Chains are numbered I, II in the order given. Actinocin(9to1) = Cc1c2oc3c(C)ccc(C(=O)[*:1])c3nc-2c(C(=O)[*:2])c(N)c1=O; NMeV = CN[CH](C(=O)O)C(C)C; Sar = CNCC(=O)O

Experiment: qHTS of pediatric cancer cell lines to identify multiple opportunities for drug repurposing: Primary screen for BT-12 cells (AID 1347101); further: nearly all actives have a fitted effect of over 25% in size
Settings: BT-12 viability, CellTiter-Glo luminescence, 48 h; series mostly up to 57.3 µM
From the text: Drug repurposing or repositioning has been offered as a strategy for drug development in oncology programs. This approach has special potential for childhood cancers and other rare or orphan diseases, where the expected return on new drug development has been a disincentive to pharmaceuticals.
In this project we exploit the poly-pharmacology of drugs to discover new indications via phenotypic screening of a panel of 19 well-characterized cell lines derived from solid tumors seen in children and adolescents. The goal is to identify approved drugs with previously unrecognized anticancer properties that has the potential to reveal new mechanisms and biological processes involved in carcinogenesis or drug resistance. We employed a titration-based paradigm (quantitative high-throughput screening or qHTS), where all compounds were tested at multiple concentrations for their effect on cell viability. Concentration-response curves (CRCs) were derived directly from the primary screen, and both potency and efficacy values were used to identify compounds with robust bioactivity profiles. We screened the NIH Chemical Genomics Center (NCGC) Pharmaceutical Collection (NPC) and Mechanism Interrogation Plate (MIPE) small molecule collections of approved and investigational compounds against these cell lines; and measured metabolically active cells after 48 hours of compound treatment as a proxy for cell viability.
Assay Submitter: Nathalia J. Martinez, National Center for Advancing Translational Sciences, National Institutes of Health, Rockville, MD, USA; email: natalia.martinez@nih.gov
[1] Shen, M et al. Quantitative high-throughput phenotypic screening of pediatric cancer cell lines identifies multiple opportunities for drug repurposing. Oncotarget 2017 Dec 19;9(4):4758-4772. PMID 29435139.
The cells were obtained from University of North Carolina (UNC), Pediatric Preclinical Testing Program (PPT), and Coriell Institute (CI).
qHTS cell viability assay:
Cells were assayed in growth media at a density of 500-1,000 cells/well. Five microliters of cells were dispensed into 1,536-well, white, solid-bottom, TC-treated plates (Greiner Bio One) using a multidrop dispenser and incubated at 37 degrees C, 5% CO2, under a humidified atmosphere for 5 hours. Twenty-three nanoliters of compounds and controls (neutral control DMSO or positive control bortezomib at final concentration of 2.3 µM) were subsequently transferred by Kalypsys pintool. For primary screens, the MIPE collection was tested at 11-point dilutions (final concentrations range from 0.78 nM to 46 µM) and the NPC collection at 8-point dilutions (final concentrations range from 0.59 nM to 46 µM). Compounds tested in follow-up screens were assayed at 11-point dilutions. Cells were incubated for 48 hours, followed by addition of 3 µL of CellTiter-Glo (Promega). After a 15 min incubation at room temperature, samples were analyzed for luminescence intensity using a ViewLux High-throughput CCD imager equipped with clear filters.
Potency means the concentration at half of the fitted maximal effect.

SMILES	Potency
O=C(CCCCCCC(=O)Nc1cccnc1)NO	10.9 µM (active)
CCN(CC)Cc1ccc2cc(COC(=O)Nc3ccc(C(=O)NO)cc3)ccc2c1	3.06 µM (active)
C#CCC(Cc1cnc2nc(N)nc(N)c2n1)c1ccc(C(=O)N[C@@H](CCC(=O)O)C(=O)O)cc1 (stereo not given in full)	0.0485 µM (active)
Cc1c2oc3c(C)ccc(C(=O)NC4C(=O)NC(C(C)C)C(=O)N5CCCC5C(=O)N(C)CC(=O)N(C)C(C(C)C)C(=O)OC4C)c3nc-2c(C(=O)NC2C(=O)NC(C(C)C)C(=O)N3CCCC3C(=O)N(C)CC(=O)N(C)C(C(C)C)C(=O)OC2C)c(N)c1=O (stereo not given) (I: TVP[Sar][NMeV] / II: TVP[Sar][NMeV]; ester I:1-I:C, II:1-II:C; linker I:N-II:N via Actinocin(9to1); configuration not given here)	0.001 µM (active)
Cc1cc(O)c2c(c1)C(=O)c1cccc(O)c1C2=O	inactive
C=C1C[C@@]2(O)O[C@@]3(C[C@H]2C(C)C)[C@H](C)CC[C@H]13	inactive
COC(=O)C=CC(=O)OC	inactive
C=Cc1c(C)c2cc3nc(cc4[nH]c(cc5nc(cc1[nH]2)C(C)=C5CCC(=O)O)c(CCC(=O)OC)c4C)[C@@]1(C)C3=CC=C(C(=O)OC)[C@H]1C(=O)OC	0.344 µM (active)
C[C@@]12C[C@@]3(O)O[C@@H](O1)[C@]1(COC(=O)c4ccccc4)[C@@H]3C[C@@]12O[C@@H]1O[C@H](CO)[C@@H](O)[C@H](O)[C@@H]1O	inactive
CN(N=O)C(=O)N[C@H]1C(O)OC(CO)[C@@H](O)[C@H]1O (stereo not given in full)	inactive
O=c1c(O)c(-c2ccc(O)c(O)c2)oc2cc(O)ccc12	27.3 µM (active)
CCOc1cc2c(c(F)c1OCC)C(=N)N(CC(=O)c1cc(N3CCOCC3)c(OC)c(C(C)(C)C)c1)C2	27.3 µM (active)
C[C@H](CCC(=O)O)[C@H]1CC[C@H]2[C@@H]3[C@H](O)C[C@@H]4C[C@H](O)CC[C@]4(C)[C@@H]3CC[C@]12C	inactive
OCc1ccccc1O[C@@H]1O[C@H](CO)[C@H](O)[C@H](O)[C@H]1O	inactive
Cn1cc(C[C@@H](N)C(=O)O)c2ccccc21	inactive
CCOC(=O)N1CCN([N+]([O-])=NOc2ccc([N+](=O)[O-])cc2C#N)CC1	3.06 µM (active)
CC[C@H]1OC(=O)[C@H](C)[C@@H](O[C@H]2C[C@@](C)(OC)[C@@H](O)[C@H](C)O2)[C@H](C)[C@@H](O[C@@H]2O[C@H](C)C[C@H](N(C)C)[C@@H]2O)[C@](C)(OC)C[C@@H](C)C(=O)[C@H](C)[C@@H](O)[C@]1(C)O	inactive
Nc1nc(=O)n([C@H]2CSC(CO)O2)cc1F (stereo not given in full)	inactive
O=C1CSC(=O)N1C(CCc1ccncc1)COc1ccc(-c2cccc([N+](=O)[O-])c2)cc1 (stereo not given)	6.85 µM (active)
CC(=CC(=O)Nc1ccccc1C(=O)O)c1ccc2ccccc2c1	inactive

SMILES	Potency
Nc1ccn(C[C@@H](CO)OCP(=O)(O)O)c(=O)n1	inactive
O=C(O)C[C@H](O)C[C@H](O)C=Cc1c(C2CC2)nc2ccccc2c1-c1ccc(F)cc1	0.273 µM (active)
CC(=O)[C@]1(O)Cc2c(O)c3c(c(O)c2[C@@H](O[C@H]2C[C@H](N)[C@@H](O)[C@H](C)O2)C1)C(=O)c1ccccc1C3=O	0.685 µM (active)
CC1(C)CC(O)CC(C)(C)N1[O]	inactive
C[N+](C)([O-])CCNc1ccc(NCC[N+](C)(C)[O-])c2c1C(=O)c1c(O)ccc(O)c1C2=O	inactive
C[C@H]1[C@@H](OC(=O)CCC(=O)O)O[C@@H]2O[C@@]3(C)CC[C@@H]4[C@H](C)CC[C@@H]1[C@@]24OO3	1.22 µM (active)
NC(=NCCCCCCN=C(N)N=C(N)Nc1ccc(Cl)cc1)N=C(N)Nc1ccc(Cl)cc1	13.7 µM (active)
C=C(C)[C@@H]1CC[C@]2(C(=O)O)CC[C@]3(C)[C@H](CC[C@@H]4[C@@]5(C)CC[C@H](O)C(C)(C)[C@@H]5CC[C@]43C)[C@@H]12	inactive
C=CC(=O)N1CCc2ccc(-n3c(=O)ccc4cnc5ccc(-c6cnn(C)c6)cc5c43)cc21	6.11 µM (active)
C=C1CCC2[C@](C)(CO)C(O)CC[C@]2(C)C1CC=C1C(=O)OCC1O (stereo not given in full)	inactive
CC(C)Oc1ccc(C(=O)N[C@H](CNC(=O)CN(C)C)Cc2ccc(-c3cn4cccc([C@H](C)O)c4n3)cc2)cc1Cl	1.93 µM (active)
COc1cccc2c1C(=O)c1c(O)c3c(c(O)c1C2=O)C[C@@](O)(C(=O)CO)C[C@@H]3O[C@H]1C[C@H](N)[C@@H](O)[C@H](C)O1	0.685 µM (active)
c1coc(CNc2ncnc3nc[nH]c23)c1	inactive
CCN(CC)CCCCNc1ncc2c(n1)N(C)C(=O)N(c1c(Cl)c(OC)cc(OC)c1Cl)C2	17.2 µM (active)
O=C(Nc1cc2cc[nH]c2cn1)c1ccccc1	6.85 µM (active)
CC(C)(N)c1ccc(-c2nc3ccccc3nc2-c2ccccc2)cc1	24.3 µM (active)
OC[C@H]1OC(O)C[C@@H](O)[C@H]1O (stereo not given in full)	inactive
CCOc1cc2ncc(C#N)c(Nc3ccc(OCc4ccccn4)c(Cl)c3)c2cc1NC(=O)C=CCN(C)C	1.93 µM (active)
O=C(c1ccc(F)cc1)N1CCC[C@H](c2nc(-c3ccc(F)cc3)no2)C1	inactive
Cn1cc(CNCC2CCN(c3ncc(C(=O)NO)cn3)CC2)c2ccccc21	0.193 µM (active)
